Results: the supplement of paper PMC10849652
The full data set covers some 8,800 targets. This sample favours those with a hit. About 0.5% of all pairs of compound and target were hits. Unmarked numbers belong to inactive results.

Tests used:
Assay in all cases: log2 fold change, soluble protein after heating vs DMSO (PISA); higher = thermal stabilisation; K562 lysate, 10 uM; active = over 0.2 and 3.5 SD of the protein, either way, in both replicates (recomputed)
[1] = compound: C1=CC=C(C=C1)[C@H](COC2=CC3=C(C=C2)NC(=O)N3)NC(=O)C4=CC=CN(C4=O)CC5=CC(=C(C=C5)F)F
Outline: (§1)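 The values are log-two fold changes in thermal stability compared with solvent controls and come from duplicates. They were obtained by TMTpro 16plex LC-MS/MS, with channel sums equalised, on the supernatant after 21,000xg for 90 min. That supernatant came from crude K562 extract at 1 mg/mL protein treated with 10 μM compound for 30 min, heated for 3 min across 48°C-58°C, pooled and brought to 0.5% NP-40 at 4°C.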

[2] = compound: CC1=C(SC2=C1C(=N[C@H](C3=NN=C(N32)C)CC(=O)N)C4=CC=C(C=C4)Cl)C
Outline: as §1

[3] = compound: CC1=C2C(=CC=C1)N=C(N(C2=O)C3=CC=CC=C3C)CN4C=NC5=C(N=CN=C54)N
Outline: as §1

[4] = compound: Cc1sc2c(c1C)C(c1ccc(Cl)cc1)=N[C@@H](CC(=O)OC(C)(C)C)c1nnc(C)n1-2
Outline: as §1

[5] = compound: c1ccc([C@@H]2C[C@H]2NC2CCNCC2)cc1
Outline: as §1

RCC1 isoform 2 (UniProt P18754)
log2 fold change [1]: 0.023
log2 fold change [2]: 0.026
log2 fold change [3]: -0.013
log2 fold change [4]: 0.045
log2 fold change [5]: 0.014

RASA3 (UniProt Q14644)
log2 fold change [1]: -0.066
log2 fold change [2]: 0.149
log2 fold change [3]: 0.078
log2 fold change [4]: 0.078
log2 fold change [5]: 0.047

RHAG (UniProt Q02094)
log2 fold change [1]: 0.033
log2 fold change [2]: -0.076
log2 fold change [3]: 0.145
log2 fold change [4]: -0.066
log2 fold change [5]: -0.143

SAR1B (UniProt Q9Y6B6)
Chain of UniProt Q9Y6B6 (Q9Y6B6 whole entry, looked up): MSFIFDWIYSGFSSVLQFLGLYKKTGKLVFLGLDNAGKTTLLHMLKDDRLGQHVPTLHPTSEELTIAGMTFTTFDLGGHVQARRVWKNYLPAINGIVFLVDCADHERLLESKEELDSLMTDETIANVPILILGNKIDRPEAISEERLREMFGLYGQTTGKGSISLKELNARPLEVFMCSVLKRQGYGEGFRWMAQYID
log2 fold change [1]: -0.006
log2 fold change [2]: -0.007
log2 fold change [3]: -0.01
log2 fold change [4]: -0.068
log2 fold change [5]: 0.052

RABGGTB (UniProt P53611)
log2 fold change [1]: -0.102
log2 fold change [2]: -0.01
log2 fold change [3]: 0.005
log2 fold change [4]: -0.048
log2 fold change [5]: -0.017

RCOR1 (UniProt Q9UKL0)
log2 fold change [1]: -0.034
log2 fold change [2]: 0.03
log2 fold change [3]: -0.003
log2 fold change [4]: -0.023
log2 fold change [5]: 0.494 (active)

RALGAPA1 isoform 6 (UniProt Q6GYQ0)
log2 fold change [1]: -0.041
log2 fold change [2]: -0.072
log2 fold change [3]: 0.006
log2 fold change [4]: -0.063
log2 fold change [5]: -0.178

RDH10 (UniProt Q8IZV5)
log2 fold change [1]: 0.147
log2 fold change [2]: 0.018
log2 fold change [3]: 0.006
log2 fold change [4]: -0.051
log2 fold change [5]: -0.06

RIOK1 (UniProt Q9BRS2)
log2 fold change [1]: -0.026
log2 fold change [2]: -0.031
log2 fold change [3]: -0.003
log2 fold change [4]: -0.006
log2 fold change [5]: -0.015

RAPGEF4 (UniProt Q8WZA2)
log2 fold change [1]: 0
log2 fold change [2]: 0.092
log2 fold change [3]: 0.06
log2 fold change [4]: -0.274
log2 fold change [5]: -0.558

REEP5 (UniProt Q00765)
log2 fold change [1]: 0.007
log2 fold change [2]: 0.009
log2 fold change [3]: 0.028
log2 fold change [4]: 0.022
log2 fold change [5]: -0.092

RPAP1 (UniProt Q9BWH6)
log2 fold change [1]: -0.006
log2 fold change [2]: 0.018
log2 fold change [3]: 0.015
log2 fold change [4]: -0.038
log2 fold change [5]: 0.028

RTTN (UniProt Q86VV8)
log2 fold change [1]: 0.089
log2 fold change [2]: -0.033
log2 fold change [3]: -0.289
log2 fold change [4]: 0.046
log2 fold change [5]: 0.024

RNF149 (UniProt Q8NC42)
log2 fold change [1]: -0.015
log2 fold change [2]: 0.022
log2 fold change [3]: -0.138
log2 fold change [4]: -0.081
log2 fold change [5]: 0

RPL8 (UniProt P62917)
log2 fold change [1]: -0.012
log2 fold change [2]: -0.036
log2 fold change [3]: -0.031
log2 fold change [4]: 0.066
log2 fold change [5]: 0.032

RAD50 isoform 2 (UniProt Q92878)
log2 fold change [1]: -0.002
log2 fold change [2]: -0.031
log2 fold change [3]: 0.004
log2 fold change [4]: 0.008
log2 fold change [5]: 0.009

RFC5 (UniProt P40937)
Chain of UniProt P40937 (P40937 whole entry, looked up): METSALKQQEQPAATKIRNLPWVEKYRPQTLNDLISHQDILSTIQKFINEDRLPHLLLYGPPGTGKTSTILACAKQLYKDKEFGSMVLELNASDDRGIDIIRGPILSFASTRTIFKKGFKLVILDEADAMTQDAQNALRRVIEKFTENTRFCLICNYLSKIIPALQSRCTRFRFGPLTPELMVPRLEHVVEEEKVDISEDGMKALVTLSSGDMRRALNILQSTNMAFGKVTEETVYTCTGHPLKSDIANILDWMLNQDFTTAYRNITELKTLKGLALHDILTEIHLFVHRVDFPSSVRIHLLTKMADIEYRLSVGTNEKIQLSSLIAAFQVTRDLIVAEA
log2 fold change [1]: -0.024
log2 fold change [2]: 0.018
log2 fold change [3]: 0.041
log2 fold change [4]: 0.034
log2 fold change [5]: 0.027

REL isoform 2 (UniProt Q04864)
log2 fold change [1]: 0.017
log2 fold change [2]: 0
log2 fold change [3]: -0.003
log2 fold change [4]: 0.031
log2 fold change [5]: 0.03

RRAGA (UniProt Q7L523)
log2 fold change [1]: 0.024
log2 fold change [2]: -0.039
log2 fold change [3]: 0.01
log2 fold change [4]: -0.045
log2 fold change [5]: -0.036

SERINC3 (UniProt Q13530)
log2 fold change [1]: 0.109
log2 fold change [2]: -0.016
log2 fold change [3]: 0.028
log2 fold change [4]: -0.056
log2 fold change [5]: -0.175

RELN (UniProt P78509)
Chain of UniProt P78509 (P78509 whole entry, looked up): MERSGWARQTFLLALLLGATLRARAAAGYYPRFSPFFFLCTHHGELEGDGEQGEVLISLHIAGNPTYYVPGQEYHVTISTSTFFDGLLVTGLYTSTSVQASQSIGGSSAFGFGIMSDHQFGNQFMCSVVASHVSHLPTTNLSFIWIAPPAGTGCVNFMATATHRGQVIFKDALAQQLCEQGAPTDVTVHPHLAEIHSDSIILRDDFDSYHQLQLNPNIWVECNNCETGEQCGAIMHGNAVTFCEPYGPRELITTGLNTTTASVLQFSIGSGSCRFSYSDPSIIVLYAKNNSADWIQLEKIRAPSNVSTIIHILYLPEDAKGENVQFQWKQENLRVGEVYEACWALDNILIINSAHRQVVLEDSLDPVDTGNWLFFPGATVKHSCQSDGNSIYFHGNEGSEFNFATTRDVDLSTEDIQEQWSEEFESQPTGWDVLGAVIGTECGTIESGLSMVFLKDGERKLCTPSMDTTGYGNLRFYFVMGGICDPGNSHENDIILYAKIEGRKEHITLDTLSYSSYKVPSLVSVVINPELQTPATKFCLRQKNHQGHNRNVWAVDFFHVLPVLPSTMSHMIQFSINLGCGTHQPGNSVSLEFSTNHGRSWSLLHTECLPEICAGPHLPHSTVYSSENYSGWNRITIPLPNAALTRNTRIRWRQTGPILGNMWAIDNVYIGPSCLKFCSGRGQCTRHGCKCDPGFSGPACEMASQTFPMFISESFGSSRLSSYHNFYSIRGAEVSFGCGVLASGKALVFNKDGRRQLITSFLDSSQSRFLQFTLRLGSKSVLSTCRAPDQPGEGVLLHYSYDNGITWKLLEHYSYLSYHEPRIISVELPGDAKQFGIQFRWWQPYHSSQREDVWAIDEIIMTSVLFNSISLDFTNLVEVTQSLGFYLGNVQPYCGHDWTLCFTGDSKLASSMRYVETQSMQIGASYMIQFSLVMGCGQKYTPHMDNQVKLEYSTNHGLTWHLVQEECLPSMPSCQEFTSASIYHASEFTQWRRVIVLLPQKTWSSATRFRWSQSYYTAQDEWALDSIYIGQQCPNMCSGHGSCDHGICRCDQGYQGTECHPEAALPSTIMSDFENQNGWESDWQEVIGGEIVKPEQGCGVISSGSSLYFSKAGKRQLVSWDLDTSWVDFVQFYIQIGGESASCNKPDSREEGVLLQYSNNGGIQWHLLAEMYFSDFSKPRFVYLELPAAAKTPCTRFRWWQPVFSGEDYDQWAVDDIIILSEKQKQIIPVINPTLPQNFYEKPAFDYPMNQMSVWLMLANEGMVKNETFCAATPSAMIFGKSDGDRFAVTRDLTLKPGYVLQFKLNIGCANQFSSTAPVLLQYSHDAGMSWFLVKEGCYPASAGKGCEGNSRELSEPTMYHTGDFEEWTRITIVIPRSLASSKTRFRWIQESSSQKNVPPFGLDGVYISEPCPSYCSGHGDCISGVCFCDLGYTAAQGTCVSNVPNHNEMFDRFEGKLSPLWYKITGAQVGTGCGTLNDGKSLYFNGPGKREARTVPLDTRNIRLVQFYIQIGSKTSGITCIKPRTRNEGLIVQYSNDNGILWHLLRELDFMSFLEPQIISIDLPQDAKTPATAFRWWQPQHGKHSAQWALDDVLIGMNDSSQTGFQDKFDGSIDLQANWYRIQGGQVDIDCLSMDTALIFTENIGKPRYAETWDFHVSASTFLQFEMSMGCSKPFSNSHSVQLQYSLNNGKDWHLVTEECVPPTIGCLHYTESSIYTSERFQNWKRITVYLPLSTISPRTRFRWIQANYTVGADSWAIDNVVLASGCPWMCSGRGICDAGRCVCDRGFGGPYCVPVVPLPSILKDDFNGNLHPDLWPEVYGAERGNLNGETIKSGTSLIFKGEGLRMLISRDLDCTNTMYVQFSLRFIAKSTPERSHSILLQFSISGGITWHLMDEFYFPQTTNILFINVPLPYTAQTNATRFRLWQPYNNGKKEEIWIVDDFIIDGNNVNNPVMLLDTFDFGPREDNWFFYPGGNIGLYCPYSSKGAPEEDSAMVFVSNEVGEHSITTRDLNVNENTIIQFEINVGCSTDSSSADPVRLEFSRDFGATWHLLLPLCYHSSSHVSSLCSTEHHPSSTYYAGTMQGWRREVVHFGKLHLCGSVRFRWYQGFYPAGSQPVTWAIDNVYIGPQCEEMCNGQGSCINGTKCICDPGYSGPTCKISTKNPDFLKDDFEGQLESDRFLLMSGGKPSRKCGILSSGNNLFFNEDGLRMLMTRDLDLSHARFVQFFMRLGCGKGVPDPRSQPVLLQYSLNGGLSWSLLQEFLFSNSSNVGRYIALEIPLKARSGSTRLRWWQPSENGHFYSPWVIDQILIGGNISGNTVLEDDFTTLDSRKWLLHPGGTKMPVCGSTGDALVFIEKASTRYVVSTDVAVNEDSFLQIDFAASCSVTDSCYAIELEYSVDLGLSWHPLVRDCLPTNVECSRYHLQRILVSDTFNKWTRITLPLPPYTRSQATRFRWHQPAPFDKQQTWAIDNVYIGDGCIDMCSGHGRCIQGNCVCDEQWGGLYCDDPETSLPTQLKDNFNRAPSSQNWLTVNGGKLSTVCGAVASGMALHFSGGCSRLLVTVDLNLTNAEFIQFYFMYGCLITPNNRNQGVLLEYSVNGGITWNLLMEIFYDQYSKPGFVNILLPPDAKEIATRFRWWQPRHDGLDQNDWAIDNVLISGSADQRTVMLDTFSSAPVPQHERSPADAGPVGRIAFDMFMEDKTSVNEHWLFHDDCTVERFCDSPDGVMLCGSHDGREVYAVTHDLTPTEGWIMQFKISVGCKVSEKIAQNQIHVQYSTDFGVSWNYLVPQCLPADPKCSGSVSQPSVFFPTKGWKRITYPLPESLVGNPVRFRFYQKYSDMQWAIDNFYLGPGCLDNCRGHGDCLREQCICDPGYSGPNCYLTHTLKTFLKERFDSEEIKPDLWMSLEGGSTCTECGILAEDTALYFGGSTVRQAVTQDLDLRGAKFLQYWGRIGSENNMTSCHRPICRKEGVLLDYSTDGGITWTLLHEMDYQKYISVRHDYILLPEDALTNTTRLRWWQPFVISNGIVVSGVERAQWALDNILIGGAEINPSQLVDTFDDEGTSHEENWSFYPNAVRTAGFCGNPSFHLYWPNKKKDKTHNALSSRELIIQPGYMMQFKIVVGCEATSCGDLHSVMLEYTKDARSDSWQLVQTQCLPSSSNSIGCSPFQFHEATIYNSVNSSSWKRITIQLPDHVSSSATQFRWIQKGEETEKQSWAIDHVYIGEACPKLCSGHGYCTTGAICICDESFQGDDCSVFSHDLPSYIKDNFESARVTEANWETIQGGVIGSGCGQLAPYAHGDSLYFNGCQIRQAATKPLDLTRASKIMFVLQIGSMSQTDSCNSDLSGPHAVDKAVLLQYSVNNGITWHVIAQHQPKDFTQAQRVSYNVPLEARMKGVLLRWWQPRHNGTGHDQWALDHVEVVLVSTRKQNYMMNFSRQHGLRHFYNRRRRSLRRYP
log2 fold change [1]: 0.033
log2 fold change [2]: -0.007
log2 fold change [3]: 0.025
log2 fold change [4]: -0.089
log2 fold change [5]: -0.036

R3HCC1 (UniProt Q9Y3T6)
log2 fold change [1]: 0.014
log2 fold change [2]: 0.015
log2 fold change [3]: 0.006
log2 fold change [4]: -0.014
log2 fold change [5]: -0.047

SBF1 isoform 4 (UniProt O95248)
log2 fold change [1]: -0.08
log2 fold change [2]: 0.001
log2 fold change [3]: -0.094
log2 fold change [4]: 0.092
log2 fold change [5]: 0.072

RPS4X (UniProt P62701)
log2 fold change [1]: 0.02
log2 fold change [2]: 0.029
log2 fold change [3]: -0.009
log2 fold change [4]: 0.044
log2 fold change [5]: 0.066

RPS26P11 (UniProt Q5JNZ5)
log2 fold change [1]: -0.001
log2 fold change [2]: 0.031
log2 fold change [3]: 0.05
log2 fold change [4]: -0.033
log2 fold change [5]: -0.31 (active)

RAB8B (UniProt Q92930)
log2 fold change [1]: -0.067
log2 fold change [2]: 0.013
log2 fold change [3]: -0.041
log2 fold change [4]: -0.012
log2 fold change [5]: 0.146

RANBP2 (UniProt P49792)
log2 fold change [1]: -0.019
log2 fold change [2]: -0.009
log2 fold change [3]: 0.002
log2 fold change [4]: 0.003
log2 fold change [5]: 0.02

SASS6 (UniProt Q6UVJ0)
log2 fold change [1]: -0.01
log2 fold change [2]: 0.028
log2 fold change [3]: 0
log2 fold change [4]: 0.021
log2 fold change [5]: 0.037

RAD17 (UniProt O75943)
log2 fold change [1]: -0.031
log2 fold change [2]: -0.077
log2 fold change [3]: 0.047
log2 fold change [4]: -0.066
log2 fold change [5]: 0.002

RARS (UniProt P54136)
log2 fold change [1]: -0.014
log2 fold change [2]: 0.038
log2 fold change [3]: 0.024
log2 fold change [4]: 0.028
log2 fold change [5]: 0.091

SELENOK (UniProt Q9Y6D0)
log2 fold change [1]: 0.061
log2 fold change [2]: -0.074
log2 fold change [3]: -0.05
log2 fold change [4]: -0.181
log2 fold change [5]: -0.311

RNF113A (UniProt O15541)
Chain of UniProt O15541 (O15541 whole entry, looked up): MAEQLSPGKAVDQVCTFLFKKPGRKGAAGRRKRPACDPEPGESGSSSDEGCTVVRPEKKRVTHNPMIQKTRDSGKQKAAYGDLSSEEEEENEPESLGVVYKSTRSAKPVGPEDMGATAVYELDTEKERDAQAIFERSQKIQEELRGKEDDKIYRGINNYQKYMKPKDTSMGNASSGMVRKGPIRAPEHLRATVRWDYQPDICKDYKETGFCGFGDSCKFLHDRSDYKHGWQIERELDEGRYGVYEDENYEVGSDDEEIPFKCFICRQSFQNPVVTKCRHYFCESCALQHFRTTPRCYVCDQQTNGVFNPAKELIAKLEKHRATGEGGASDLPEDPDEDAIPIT
log2 fold change [1]: 0.047
log2 fold change [2]: -0.022
log2 fold change [3]: -0.018
log2 fold change [4]: -0.065
log2 fold change [5]: -0.066

RINT1 (UniProt Q6NUQ1)
log2 fold change [1]: -0.021
log2 fold change [2]: -0.008
log2 fold change [3]: 0.019
log2 fold change [4]: -0.008
log2 fold change [5]: 0.026

SEC13 isoform 3 (UniProt P55735)
log2 fold change [1]: 0.022
log2 fold change [2]: -0.013
log2 fold change [3]: -0.001
log2 fold change [4]: -0.029
log2 fold change [5]: 0.191

SAR1A (UniProt Q9NR31)
Chain of UniProt Q9NR31 (Q9NR31 whole entry, looked up): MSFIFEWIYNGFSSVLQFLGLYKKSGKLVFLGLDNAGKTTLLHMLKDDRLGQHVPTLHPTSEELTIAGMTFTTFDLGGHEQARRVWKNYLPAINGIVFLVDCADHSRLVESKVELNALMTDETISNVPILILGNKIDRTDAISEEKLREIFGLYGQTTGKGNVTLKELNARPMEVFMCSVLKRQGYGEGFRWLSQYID
log2 fold change [1]: 0.066
log2 fold change [2]: 0.038
log2 fold change [3]: 0.005
log2 fold change [4]: -0.116
log2 fold change [5]: -0.009

ROCK1 (UniProt Q13464)
log2 fold change [1]: 0.019
log2 fold change [2]: 0.027
log2 fold change [3]: 0.023
log2 fold change [4]: -0.016
log2 fold change [5]: -0.008

RAD54L2 (UniProt Q9Y4B4)
log2 fold change [1]: 0.139
log2 fold change [2]: 0.144
log2 fold change [3]: 0.029
log2 fold change [4]: -0.131
log2 fold change [5]: 0.147

SEC61G (UniProt P60059)
log2 fold change [1]: 0.269
log2 fold change [2]: -0.063
log2 fold change [3]: -0.016
log2 fold change [4]: -0.065
log2 fold change [5]: -0.225

RPS9 (UniProt P46781)
log2 fold change [1]: 0.003
log2 fold change [2]: 0.038
log2 fold change [3]: -0.007
log2 fold change [4]: 0.1
log2 fold change [5]: 0.124

RIOK3 (UniProt O14730)
Chain of UniProt O14730 (O14730 whole entry, looked up): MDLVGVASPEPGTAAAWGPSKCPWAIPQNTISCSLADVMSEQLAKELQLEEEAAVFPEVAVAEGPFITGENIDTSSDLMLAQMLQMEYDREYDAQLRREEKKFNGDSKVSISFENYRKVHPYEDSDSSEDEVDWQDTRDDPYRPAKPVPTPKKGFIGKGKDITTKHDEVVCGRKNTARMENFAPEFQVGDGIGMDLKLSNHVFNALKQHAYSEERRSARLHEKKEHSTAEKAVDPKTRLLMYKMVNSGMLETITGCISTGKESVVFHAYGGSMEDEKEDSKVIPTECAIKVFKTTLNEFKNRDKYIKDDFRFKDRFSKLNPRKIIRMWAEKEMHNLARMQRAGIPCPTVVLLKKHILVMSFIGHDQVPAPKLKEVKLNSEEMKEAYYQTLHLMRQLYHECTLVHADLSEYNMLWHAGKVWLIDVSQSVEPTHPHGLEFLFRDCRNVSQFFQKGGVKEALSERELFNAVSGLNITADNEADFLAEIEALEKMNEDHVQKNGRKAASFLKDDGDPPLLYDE
log2 fold change [1]: 0.002
log2 fold change [2]: 0.052
log2 fold change [3]: 0.053
log2 fold change [4]: -0.007
log2 fold change [5]: 0.016

RAF1 isoform 2 (UniProt P04049)
log2 fold change [1]: 0.024
log2 fold change [2]: 0.035
log2 fold change [3]: -0.104
log2 fold change [4]: -0.017
log2 fold change [5]: 0.013

RCAN1 (UniProt P53805)
log2 fold change [1]: 0.141
log2 fold change [2]: -0.074
log2 fold change [3]: -0.063
log2 fold change [4]: -0.026
log2 fold change [5]: 0.026

RPS18 (UniProt P62269)
log2 fold change [1]: -0.009
log2 fold change [2]: 0.046
log2 fold change [3]: 0.024
log2 fold change [4]: -0.003
log2 fold change [5]: -0.075

RIPK1 (UniProt Q13546)
log2 fold change [1]: -0.019
log2 fold change [2]: -0.015
log2 fold change [3]: -0.009
log2 fold change [4]: -0.04
log2 fold change [5]: -0.021

SEH1L isoform 1 (UniProt Q96EE3)
log2 fold change [1]: 0.016
log2 fold change [2]: 0.031
log2 fold change [3]: -0.045
log2 fold change [4]: -0.041
log2 fold change [5]: -0.028

RNF123 (UniProt Q5XPI4)
log2 fold change [1]: -0.019
log2 fold change [2]: -0.024
log2 fold change [3]: 0.019
log2 fold change [4]: 0.005
log2 fold change [5]: 0.047

RABEPK (UniProt Q7Z6M1)
log2 fold change [1]: -0.032
log2 fold change [2]: 0.054
log2 fold change [3]: 0.026
log2 fold change [4]: 0.017
log2 fold change [5]: -0.071

RAB3IL1 (UniProt E9PK89)
log2 fold change [1]: -0.109
log2 fold change [2]: 0.057
log2 fold change [3]: 0.014
log2 fold change [4]: -0.189
log2 fold change [5]: -0.006

RCOR3 isoform 3 (UniProt Q9P2K3)
log2 fold change [1]: -0.026
log2 fold change [2]: 0.009
log2 fold change [3]: 0.046
log2 fold change [4]: 0.011
log2 fold change [5]: 0.394 (active)

RPL28 (UniProt P46779)
log2 fold change [1]: 0.042
log2 fold change [2]: -0.02
log2 fold change [3]: 0.001
log2 fold change [4]: -0.008
log2 fold change [5]: 0.041

RECQL4 (UniProt O94761)
log2 fold change [1]: 0.002
log2 fold change [2]: -0.012
log2 fold change [3]: 0.073
log2 fold change [4]: -0.011
log2 fold change [5]: 0.154

RDX (UniProt P35241)
log2 fold change [1]: -0.029
log2 fold change [2]: -0.036
log2 fold change [3]: 0.003
log2 fold change [4]: 0.025
log2 fold change [5]: 0.148

RNF40 (UniProt O75150)
log2 fold change [1]: 0
log2 fold change [2]: -0.02
log2 fold change [3]: 0.007
log2 fold change [4]: -0.003
log2 fold change [5]: 0.041
